EBNA-1 inhibitor – blocks EBNA-1 binding to DNA | AID 1950 | inhibition, % at 14.8 µM | EBNA-1 DNA binding, fluorescence polarization | 0.34% of 300,000 active; in the data active = inhibition above about 28%
ZTA DNA inh – ZTA (EBV) inhibition in EBNA-1 counter-screen; P03206; ZTA-DNA binding, fluorescence polarization; inhibition, % at 11 µM; 0.15% of 320,000 active; in the data active = inhibition above about 33%
Target sequence (P03206 whole entry, looked up): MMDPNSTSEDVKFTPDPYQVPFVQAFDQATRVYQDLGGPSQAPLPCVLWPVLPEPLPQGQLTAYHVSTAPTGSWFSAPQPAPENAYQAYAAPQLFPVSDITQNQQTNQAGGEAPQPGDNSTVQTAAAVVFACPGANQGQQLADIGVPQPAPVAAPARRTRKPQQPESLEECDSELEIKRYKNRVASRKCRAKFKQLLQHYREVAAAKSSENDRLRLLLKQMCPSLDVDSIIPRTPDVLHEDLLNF
NALP1 inh – inhibitors of NALP1 inflammasome in yeast; S. cerevisiae NALP1/ASC/caspase-1 growth, X-gal OD620, 72 h; inhibition, % at 10 µM; 0.61% of 280,000 active; in the data active = inhibition mostly above about 24%, no sharp cut-off; inactive = mostly below about 32%
dFosB act – activators of mouse delta FosB homodimer; activation, % at 25 µM; 0.99% of 340,000 active; AID 493131; purified delta FosB, TAMRA-CDK5 oligo fluorescence polarization; percent of positive-control signal above neutral wells; P13346;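 active = mean activation above about 17%, with every replicate also reaching it, limit read from the data, passing the limit was not always enough; inconclusive = only one of the two conditions met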
Target sequence (P13346 whole entry, looked up): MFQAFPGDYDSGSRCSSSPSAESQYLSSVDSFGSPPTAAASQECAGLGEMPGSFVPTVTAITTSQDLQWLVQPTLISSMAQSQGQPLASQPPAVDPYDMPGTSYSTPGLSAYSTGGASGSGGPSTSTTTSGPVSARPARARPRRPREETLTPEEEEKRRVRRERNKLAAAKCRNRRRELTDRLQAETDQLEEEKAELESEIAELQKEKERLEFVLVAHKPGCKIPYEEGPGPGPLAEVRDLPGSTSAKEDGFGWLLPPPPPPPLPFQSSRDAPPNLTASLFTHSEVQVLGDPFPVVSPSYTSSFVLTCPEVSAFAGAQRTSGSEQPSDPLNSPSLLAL
NALP3 yeast inh – NALP3 inhibition in yeast; Yeast reconstituted NLRP3/ASC/caspase-1, beta-gal luminescence, 24 h; inhibition, % at 10 µM; AID 2825; 0.39% of 330,000 active;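 active = inhibition of 50% or more; inactive = inhibition below 50%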
PolyA inh – yeast polyadenylation inhibition | S. cerevisiae SKY197-pL101 polyadenylation reporter, beta-gal luminescence; efflux-impaired pdr1/pdr3 knockout yeast; score 100 = 6 SD above DMSO | activity score, % at 12 µM | 0.02% of 300,000 active | AID 1875;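 active = lowest replicate activity score at least 50, where 100 means six control SD above control mean; inconclusive = lowest score under 50 but half or more replicates reach 50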;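 also: yeast exposed to compound for 9 h at 30 °C; higher score means more reporter readthrough which indicates perturbed polyadenylation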
Hits are given with their value; . = inactive; ? = inconclusive; / = not tested or not shown; + = active, no number. A selection: hits, their analogues and other compounds. The true share with any hit is near 2.2%.

SMILES	EBNA-1 inhibitor	ZTA DNA inh	NALP1 inh	dFosB act	NALP3 yeast inh	PolyA inh
COc1ccccc1NC(=O)c1sc2nc(-c3ccco3)ccc2c1N	.	.	.	.	.	.
Cc1ccc(S(=O)(=O)N2CCN(C(=O)COC(=O)COc3ccc(Cl)cc3)CC2)c(C)c1	/	/	/	208	/	/
O=C(CNC(=O)C1(c2ccccc2)CC1)Nc1ccc(F)c(F)c1	.	.	/	.	.	.
Cc1ccc(C)n1-c1sc2c(c1C#N)CCC(C)C2 (centres undefined)	.	.	34.6	.	.	.
O=Cc1cn(-c2ccccc2)nc1-c1ccncc1	.	.	.	.	.	.
CN(CCOC(=O)c1cccc(Br)c1)C(C)(C)C	.	.	27.6	.	.	.
O=C(N/N=C/C(Cl)=C/c1ccccc1)c1ccco1	.	.	.	.	.	.
Cc1ccc(C=NNc2nc3c([nH]2)c(=O)n(C)c(=O)n3C)cc1	/	/	/	.	/	/
CCCn1c(=O)c2sccc2n2c(CCCC(=O)NC3CCN(Cc4ccccc4)CC3)nnc12	.	.	.	.	.	?
Cc1ccccc1NC(=O)CN1C(=O)NC2(CCCCCCC2)C1=O	/	/	/	.	.	/
CC1=C(C#N)C(=O)N(C2CCS(=O)(=O)C2)C(=O)/C1=C\c1ccco1 (centres undefined)	63.2	78.6	/	/	.	.
COC(=O)c1ccc(CSc2nc3ccccc3s2)o1	.	.	.	.	.	.
Cc1ccc(S(=O)(=O)NCC2CCC(C(=O)NCc3ccc4c(c3)OCO4)CC2)cc1 (centres undefined)	.	.	41.4	.	.	.
COc1ccc(CNC(=O)COC(=O)c2cc3ccccc3o2)cc1	/	/	/	.	.	/
COc1cccc(/C=C/C(=O)c2ccc[nH]2)c1	.	.	41.6	.	.	.
CN(C)CCNC(=O)/C(=C/c1ccc(-c2ccc(Cl)cc2Cl)o1)NC(=O)c1ccccc1	.	.	.	34.7	.	.
CCN1CCN(c2ccc(Nc3ccnc4ccccc34)cc2)CC1	/	.	/	36.3	.	/
S=C(c1ccc(-c2cccc(Cl)c2)o1)N1CCCCC1	.	.	38.1	.	.	.
COC(=O)c1ccc(NC(=O)CSc2nc3[nH]ncc3c(=O)[nH]2)cc1	.	.	/	.	.	.
Cc1cccc(OCc2nnc(SCc3nc4ccccc4c(=O)[nH]3)o2)c1	.	.	.	45.5	.	.
CCOc1ccc(C(Nc2cccnc2)c2cc(Cl)c3cccnc3c2O)cc1 (centres undefined)	.	.	44.4	.	.	/
CC(C)CN=Cc1c(O)c([N+](=O)[O-])cc2oc3c(c12)CCCC3	.	.	50.2	.	.	.
Cc1cccc(N2C(=O)CC(Sc3nnc(C)s3)C2=O)c1 (centres undefined)	.	.	35.3	.	.	.
COc1ccc(N2CCN(S(C)(=O)=O)CC2)cc1	.	.	.	.	.	.
CCOc1ccccc1OCCC(=O)NNC(=O)Cn1nc(C)cc1C	.	.	/	.	.	.
SMILES	EBNA-1 inhibitor	ZTA DNA inh	NALP1 inh	dFosB act	NALP3 yeast inh	PolyA inh
COc1cccc2c1OCC(CN1CCN(Cc3ccccc3F)C(CCO)C1)=C2 (centres undefined)	+	129.9	.	.	.	.
COc1ccccc1CNC(=O)c1cc2ccccc2oc1=O	.	.	28	.	.	.
CCSc1nc2nccnc2c(=O)[nH]1	/	/	/	.	/	/
Cc1cc(C(=O)CN2C(=O)C(=O)N(C3CCCC3)C2=O)c(C)n1CCc1ccc(F)cc1	/	.	/	.	.	/
O=C(Cn1[nH]c(=O)c2ccccc2c1=O)NCCN1C(=O)S/C(=C\c2ccccc2)C1=O	/	/	/	.	.	/
COc1cc(OC)cc(-c2oc(=O)c3cc(OC)c(OC)cc3c2/C=C/c2ccc(F)cc2)c1	/	.	/	.	.	/
Cc1cccc(C(=O)NNC(=O)C2CC2)c1	.	.	31	.	.	.
O=C(O)C1Nc2c(O)cc(Cl)c([N+](=O)[O-])c2C2C=CCC12 (centres undefined)	58	90	.	.	.	.
Cc1ccc(/C=N/NC(=O)c2cc(C)oc2C)cc1	.	.	36	/	.	.
COc1ccccc1/C=C/C(=O)NCC(=O)N/N=C/c1ccc(C)o1	.	.	.	.	.	.
Cc1cc(C)c(Nc2cc(S(=O)(=O)O)c(N)c3c2C(=O)c2ccccc2C3=O)c(C)c1	50.5	51.6	.	.	/	/
CN1CCN(c2ccc(NC(=S)NC(=O)c3cccc4c(Cl)cccc34)cc2)CC1	.	.	.	49	.	.
CCN(CC)C1CC(=O)N(c2cccc(C)c2)C1=O (centres undefined)	.	.	90.5	/	.	.
O=C(COC(=O)c1ccccc1C(=O)c1ccc(Cl)c([N+](=O)[O-])c1)NC1CCCCCC1	.	.	35.6	.	.	.
Cc1ccc(OCCCCNC2CCCC(C)C2C)c(C)c1 (centres undefined)	.	.	30	.	.	.
COCCCNC(=O)C[C@H]1C[C@H](C(=O)N(C(C)C)C(C)C)[C@@]2(C)c3[nH]c4cc(-c5ccco5)ccc4c3CCN2C1=O	/	/	/	.	/	/
Cn1cnc([N+](=O)[O-])c1S(=O)(=O)c1cccc(Cl)c1	.	.	66.2	.	.	.
CCN(Cc1ccncc1)C(=O)c1ccc(Br)o1	.	.	.	.	.	.
OCC1(Cc2ccc(Cl)cc2)CCN(Cc2ccccc2F)CC1	.	.	.	.	.	.
C=CCn1c(=S)[nH]c2ccccc2c1=O	.	.	.	.	.	/
Cc1cc(Cl)ccc1OC(C)C(=O)Nc1cnn(CCCC(=O)O)c1 (centres undefined)	.	.	.	.	.	.
O=[N+]([O-])c1cc2oc3c(c2c(C=NCc2ccccc2)c1O)CCCC3	.	.	.	.	.	.
Cc1ccc(C2N(c3ccc(F)cc3)C(=O)C3CCCN32)cc1 (centres undefined)	.	.	44.4	.	.	.
O=C1CC/C=C\C[C@@H](CC(=O)N(CCO)Cc2ccccc2)C(=O)N[C@H](Cc2c[nH]c3ccccc23)CO1	/	/	/	.	.	/
N#Cc1ccccc1OCC(=O)NCC(c1cccs1)N1CCOCC1 (centres undefined)	.	.	.	.	.	.
SMILES	EBNA-1 inhibitor	ZTA DNA inh	NALP1 inh	dFosB act	NALP3 yeast inh	PolyA inh
CCc1ccc(CNC(=O)CCCC(=O)n2nc(C)c3ccccc32)cc1	.	.	.	.	.	.
COc1ccc(-n2c(C)cc(C(=O)CCl)c2C)cc1	.	.	42.2	.	.	.
Cc1ccc(S(=O)(=O)N2CCN(C(=O)COC(=O)COc3ccc(Cl)c(C)c3)CC2)c(C)c1	/	/	/	.	/	/
COc1cccc(N2CC(O)=C(c3nc4ccccc4s3)C2=N)c1	.	.	.	.	.	.
Cc1cc(C)c2c(N)c3cccc(C)c3nc2n1	.	.	.	49.3	/	.
COc1ccccc1NC(=O)Nc1nnc(CC(=O)Nc2ccccc2C)s1	.	.	.	26.5	.	.
COc1ccc2cnn(-c3ccc(C)cc3)c(=O)c2c1OC	.	.	64	.	.	.

Screening data deposited in PubChem BioAssay by several laboratories.
